Data taken from the supplement of paper PMC6555819.

What was measured:
Test in all cases: PBM binding z-score (relative to random genomic background probes); higher = stronger binding; sequences stand for … in GC…GCGATTGACAGCGTAGAATGAAGG
[1] = system: PPARg:RXRa DBDmut IVT, anti-RXR (DBD mutation: RXRa K156A/R161A, NR concentration 270 nM, RXRa partner concentration 90 nM)
In short: (§1)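 Binding z-scores were set against random background probes. The data came from custom Agilent 4×180K protein-binding microarrays carrying double-stranded probes with 34-nt variable regions, incubated 1 h with ligand-free nuclear receptor dimers. Partner-specific antibodies detected binding, and scanned fluorescence was regression-normalized.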

[2] = system: PPARg:RXRa IVT, anti-PPARg (NR concentration 270 nM, RXRa partner concentration 90 nM)
In short: as §1

[3] = system: PPARg DBDmut:RXRa IVT, anti-PPARg (DBD mutation: PPARg1 K132A/R137A, NR concentration 270 nM, RXRa partner concentration 90 nM)
In short: as §1

[4] = system: PPARg DBDmut IVT, anti-PPARg (DBD mutation: PPARg1 K132A/R137A, NR concentration 270 nM)
In short: as §1

[5] = system: PPARg homodimer (NR concentration 180 nM)
In short: as §1

[6] = system: PXR:RXRa (NR concentration 270 nM, RXRa partner concentration 90 nM)
In short: as §1

[7] = system: PXR homodimer (NR concentration 270 nM)
In short: as §1

[8] = system: RARa:RXR (NR concentration 270 nM, RXRa partner concentration 90 nM)
In short: as §1

[9] = system: RARa homodimer (NR concentration 270 nM)
In short: as §1

[10] = system: RARb:RXRa (NR concentration 270 nM, RXRa partner concentration 90 nM)
In short: as §1

Sequence	PBM binding z-score [1]	PBM binding z-score [2]	PBM binding z-score [3]	PBM binding z-score [4]	PBM binding z-score [5]	PBM binding z-score [6]	PBM binding z-score [7]	PBM binding z-score [8]	PBM binding z-score [9]	PBM binding z-score [10]
CCTGCTAGGTCAATGGTCAACTAAAGCAGCTCGC	3.98	4.58	0.116	-1.17	1.41	1.22	-0.291	2.27	-0.296	3.79
CAAACTAGGTCACCGGAAGGTCAAAGGCCGCATG	8.46	8.84	4.26	3.71	5.53	5.83	1.1	7.5	1.75	5.35
TTACCAAGGTGAAAGGTCGATGATGCACGCCTTG	2.4	4.78	0.899	1.64	2.36	3.08	-0.143	4.99	0.188	2.98
CCTAGTTGGTCAGGAGGTCAAACACCGGATATGA	1.54	3.02	0.223	0.259	3.46	4.59	2.21	5.06	2.09	3.76
CCCTACGGGTCACTCCAGGTTATAGCATCGGAGT	0.284	2.29	-0.814	-0.254	2.92	5.1	0.472	3.75	0.949	3.66
ATCTCTAGGTAACAGTTCAGTGAATCCCGAGGAT	3.65	3.42	1.56	1	0.452	0.487	0.757	0.576	0.915	1.01
ATACCAAGGTGATCGTGAGGTCGTTGTTACTAAC	0.34	1.36	0.414	0.123	1.05	2.84	1.29	2.11	0.23	1.3
CCTATTAGTTGACCATAAGGTCAACCGAAGCTCG	1.02	2.48	2.56	1.37	4.93	4.62	2.57	5.3	3.95	3.72
ACTATTAGTGGAGACGAGGGCAACCGATAGGTTG	-0.144	0.852	0.383	0.735	-0.247	0.218	0.0964	0.0871	0.227	0.779
TTACCAAGGAGAAAGGTCGTTGATGCACGCCTTG	0.0947	0.908	0.246	0.131	0.653	1.82	-0.00641	2.12	-0.114	1.5
ATCTCTAGGTAAAGGTAGTTCAGTGAATGCAAAT	2.73	2.3	0.954	1.19	1.25	1.15	0.822	0.523	1.7	0.628
CCGACTGGGGCAAGATTACCATAACGCACAGCCA	2.97	2.41	-0.0501	-0.549	-0.195	-0.741	-0.382	-0.513	-0.747	0.315
GCGCCTGGGGCATCAGCAGGTTACCATAACTTAA	-0.452	-0.359	-1.03	-1.67	-0.0775	0.0887	-0.879	0.514	-1.02	0.937
GCGACTGGGGCATCAGCCGGTTACCATAACTTAA	3.39	2.34	-1.15	-1.34	-0.348	-0.89	-0.327	-0.651	-1.07	0.332
ACTAGCAGGCCAAGTTGGGGTCACTCAAACAAAG	1.25	2.36	-0.0232	-0.538	2.25	5.29	1.2	5.79	-0.0777	3.14
ACTTACGGGTCAACGAGGTTGTAGCACGCGTATA	3.1	3.83	2.28	1.73	3.47	4.95	1.29	5.07	0.713	4.04

Sequence	PBM binding z-score [1]	PBM binding z-score [2]	PBM binding z-score [3]	PBM binding z-score [4]	PBM binding z-score [5]	PBM binding z-score [6]	PBM binding z-score [7]	PBM binding z-score [8]	PBM binding z-score [9]	PBM binding z-score [10]
TCATATAGGTAAATGCTTGGTGAAAGTCCGATCT	4.12	2.04	1.15	1.07	0.653	0.501	0.156	0.651	1.11	0.221
AATAGAGGGTCATCGTAGGCCAGAGTACGCACAG	3.35	4.01	0.835	0.46	2.99	4.34	0.066	4.67	1.33	4.25
GCGACTGGGGCAAAGCAGGTTACTATAAGGTTGG	4.62	3.88	0.068	-0.036	0.617	0.375	-0.473	0.949	-0.471	0.879
GCGTCTGGGGCAAAGCAGGTTACCATAAGGTTGG	3.3	2.33	-0.833	-1.14	0.154	0.372	-0.589	0.843	-1.37	1.17
TCTTGTATATCAAAGGTTAAGAAAGCCGAAGCCT	1.87	2.65	0.898	0.823	1.29	1.93	0.544	2.96	0.898	2.22
AATACACGGTCACTAGGCCAGAGTAGGTACGAAT	2.08	3.87	1.22	1.13	0.988	0.0441	-0.0687	0.462	0.429	2.77
CGTCCAAGTTCATAGGAGGTCAGTGAAGACAGAT	0.698	1.81	0.494	0.544	3.04	6.14	9.37	4.07	1.68	4.14
CTCGAAAGATCGTGCTCAGGTGAGTATACCAAAC	-0.285	-0.0174	-0.0381	0.428	0.0271	-0.467	-0.289	-0.00355	-0.239	-0.0571
TAGCCTAGGTCATGGGCCAGTATTCCACGCGAAC	1.55	3.11	0.483	-0.959	1.79	1.75	-0.956	2.95	-0.638	3.78
AGTCAAAGTTCATCTCGGTAACGTAAGATATGCT	0.386	2.85	1.54	1.05	2.38	4.97	4.44	3.65	1.33	5.06
CTGACTGGGGCAAGGTTACCATAACGCACAGCCA	4.8	5.05	0.266	0.0884	0.436	0.519	0.00598	0.987	0.104	1.86
TTACCAAGGTGAGCTTAGGTCGTTGATCCAACTC	1.61	1.67	-0.375	-0.536	-0.601	1.62	-0.264	0.665	-0.83	1.36
TCATATATGTAATACAGGTGAAAGTCGGCATCTA	2.42	2.27	1.39	1.75	0.745	0.801	0.494	1.41	0.947	0.42
ATCTCTAGGTAAAGTTCAGGGAAAGATCGATAGA	2.67	2.44	1.23	1.09	2.21	2.17	1.99	1.93	1.68	2.99
CAAACTAGGTCACGAAAGGTGAAAGTCGAATGAC	8.57	8.88	1.44	1.5	3.13	4.13	0.228	4.69	1.24	4.84
CCGTCTGGGGCATAAGGTTACCATAAGCCAGCCC	1.52	1.84	-1.52	-1.72	0.475	0.566	-0.335	1.39	-0.41	1.84
